Results published in the supplement of paper PMC11732987, “Enantioselective OTUD7B fragment discovery through chemoproteomics screening and high-throughput optimisation” (Communications Chemistry, 2025).

Experiments:
Assay in all cases: log2 ratio of Biotin-Ahx-Ub-VS probe labelling (fragment/DMSO); higher = less target engagement (more negative = stronger competition), active = hit call of the paper (q ≤ 0.05, log2 ratio ≤ -1)
Conditions in all cases: compound concentration: 200 uM; treatment time: 3 h
USP19 = target: T1, USP19 (UniProt O94966)
T1 sequence (whole entry): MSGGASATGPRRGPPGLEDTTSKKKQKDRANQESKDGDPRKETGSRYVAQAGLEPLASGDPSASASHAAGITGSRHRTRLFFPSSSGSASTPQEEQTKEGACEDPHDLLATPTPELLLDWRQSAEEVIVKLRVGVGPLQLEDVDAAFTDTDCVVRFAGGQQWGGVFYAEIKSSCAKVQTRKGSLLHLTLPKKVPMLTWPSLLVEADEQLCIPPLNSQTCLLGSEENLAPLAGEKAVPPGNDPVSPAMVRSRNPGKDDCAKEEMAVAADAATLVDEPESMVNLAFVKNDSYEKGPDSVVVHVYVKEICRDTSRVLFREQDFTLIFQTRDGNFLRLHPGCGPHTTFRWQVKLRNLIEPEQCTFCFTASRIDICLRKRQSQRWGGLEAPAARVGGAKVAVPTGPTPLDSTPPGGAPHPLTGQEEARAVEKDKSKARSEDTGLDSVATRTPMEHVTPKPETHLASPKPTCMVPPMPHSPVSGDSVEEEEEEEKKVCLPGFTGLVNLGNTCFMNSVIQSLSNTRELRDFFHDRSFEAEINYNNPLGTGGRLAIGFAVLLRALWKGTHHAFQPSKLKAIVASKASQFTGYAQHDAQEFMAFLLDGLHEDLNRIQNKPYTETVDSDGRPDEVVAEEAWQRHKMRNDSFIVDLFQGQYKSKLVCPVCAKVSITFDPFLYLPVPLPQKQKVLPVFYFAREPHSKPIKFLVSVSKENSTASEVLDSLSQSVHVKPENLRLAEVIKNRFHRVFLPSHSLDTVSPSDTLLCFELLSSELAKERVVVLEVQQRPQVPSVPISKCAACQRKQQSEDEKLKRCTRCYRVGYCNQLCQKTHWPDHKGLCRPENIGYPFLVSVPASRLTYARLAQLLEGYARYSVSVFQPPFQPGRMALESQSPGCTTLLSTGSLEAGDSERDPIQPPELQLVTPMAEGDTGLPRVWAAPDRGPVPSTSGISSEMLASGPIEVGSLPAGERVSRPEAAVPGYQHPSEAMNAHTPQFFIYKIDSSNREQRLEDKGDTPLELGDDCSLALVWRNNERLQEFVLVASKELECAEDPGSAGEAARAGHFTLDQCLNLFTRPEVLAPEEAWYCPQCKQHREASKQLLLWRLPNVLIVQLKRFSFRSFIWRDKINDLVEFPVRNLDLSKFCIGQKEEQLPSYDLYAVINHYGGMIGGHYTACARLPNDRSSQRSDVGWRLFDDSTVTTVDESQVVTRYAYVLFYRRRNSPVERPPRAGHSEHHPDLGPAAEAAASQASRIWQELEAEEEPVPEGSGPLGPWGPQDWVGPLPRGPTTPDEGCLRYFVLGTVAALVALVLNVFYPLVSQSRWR
Method in brief: (§1)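 Fragment (200 µM) or vehicle was incubated for 3 h with triplicate HEK293T lysate samples of 495 µg, which were then treated with Biotin-Ahx-Ub-VS at 0.5 µM final for 1 h. Labelled DUBs were enriched on NeutrAvidin, digested with LysC and trypsin, and analysed by diaPASEF LC-MS/MS. Values are average log2 fragment/vehicle ratios from an unpaired t-test on global-median-normalised Spectronaut label-free quantities, using proteins with ≥2 unique peptides.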

USP22 = target: T2, USP22 (UniProt Q9UPT9)
T2 sequence (whole entry): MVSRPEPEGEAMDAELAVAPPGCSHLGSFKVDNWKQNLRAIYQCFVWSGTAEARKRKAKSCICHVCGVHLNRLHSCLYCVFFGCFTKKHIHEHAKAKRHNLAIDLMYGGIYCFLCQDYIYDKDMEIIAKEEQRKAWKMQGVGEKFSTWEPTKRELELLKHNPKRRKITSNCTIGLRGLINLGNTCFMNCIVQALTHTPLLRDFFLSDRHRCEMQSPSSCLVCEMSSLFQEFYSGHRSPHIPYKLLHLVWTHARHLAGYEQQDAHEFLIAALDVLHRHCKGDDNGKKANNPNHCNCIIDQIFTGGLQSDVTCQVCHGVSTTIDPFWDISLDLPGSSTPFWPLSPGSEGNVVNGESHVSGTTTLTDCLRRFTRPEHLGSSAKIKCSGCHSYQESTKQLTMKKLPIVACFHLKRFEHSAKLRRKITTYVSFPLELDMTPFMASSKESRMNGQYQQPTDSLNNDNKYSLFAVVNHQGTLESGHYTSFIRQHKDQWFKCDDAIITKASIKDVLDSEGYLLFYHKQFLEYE
Method in brief: as §1

USP24 = USP24 (UniProt Q9UPU5)
USP24, sequence (Q9UPU5 whole entry): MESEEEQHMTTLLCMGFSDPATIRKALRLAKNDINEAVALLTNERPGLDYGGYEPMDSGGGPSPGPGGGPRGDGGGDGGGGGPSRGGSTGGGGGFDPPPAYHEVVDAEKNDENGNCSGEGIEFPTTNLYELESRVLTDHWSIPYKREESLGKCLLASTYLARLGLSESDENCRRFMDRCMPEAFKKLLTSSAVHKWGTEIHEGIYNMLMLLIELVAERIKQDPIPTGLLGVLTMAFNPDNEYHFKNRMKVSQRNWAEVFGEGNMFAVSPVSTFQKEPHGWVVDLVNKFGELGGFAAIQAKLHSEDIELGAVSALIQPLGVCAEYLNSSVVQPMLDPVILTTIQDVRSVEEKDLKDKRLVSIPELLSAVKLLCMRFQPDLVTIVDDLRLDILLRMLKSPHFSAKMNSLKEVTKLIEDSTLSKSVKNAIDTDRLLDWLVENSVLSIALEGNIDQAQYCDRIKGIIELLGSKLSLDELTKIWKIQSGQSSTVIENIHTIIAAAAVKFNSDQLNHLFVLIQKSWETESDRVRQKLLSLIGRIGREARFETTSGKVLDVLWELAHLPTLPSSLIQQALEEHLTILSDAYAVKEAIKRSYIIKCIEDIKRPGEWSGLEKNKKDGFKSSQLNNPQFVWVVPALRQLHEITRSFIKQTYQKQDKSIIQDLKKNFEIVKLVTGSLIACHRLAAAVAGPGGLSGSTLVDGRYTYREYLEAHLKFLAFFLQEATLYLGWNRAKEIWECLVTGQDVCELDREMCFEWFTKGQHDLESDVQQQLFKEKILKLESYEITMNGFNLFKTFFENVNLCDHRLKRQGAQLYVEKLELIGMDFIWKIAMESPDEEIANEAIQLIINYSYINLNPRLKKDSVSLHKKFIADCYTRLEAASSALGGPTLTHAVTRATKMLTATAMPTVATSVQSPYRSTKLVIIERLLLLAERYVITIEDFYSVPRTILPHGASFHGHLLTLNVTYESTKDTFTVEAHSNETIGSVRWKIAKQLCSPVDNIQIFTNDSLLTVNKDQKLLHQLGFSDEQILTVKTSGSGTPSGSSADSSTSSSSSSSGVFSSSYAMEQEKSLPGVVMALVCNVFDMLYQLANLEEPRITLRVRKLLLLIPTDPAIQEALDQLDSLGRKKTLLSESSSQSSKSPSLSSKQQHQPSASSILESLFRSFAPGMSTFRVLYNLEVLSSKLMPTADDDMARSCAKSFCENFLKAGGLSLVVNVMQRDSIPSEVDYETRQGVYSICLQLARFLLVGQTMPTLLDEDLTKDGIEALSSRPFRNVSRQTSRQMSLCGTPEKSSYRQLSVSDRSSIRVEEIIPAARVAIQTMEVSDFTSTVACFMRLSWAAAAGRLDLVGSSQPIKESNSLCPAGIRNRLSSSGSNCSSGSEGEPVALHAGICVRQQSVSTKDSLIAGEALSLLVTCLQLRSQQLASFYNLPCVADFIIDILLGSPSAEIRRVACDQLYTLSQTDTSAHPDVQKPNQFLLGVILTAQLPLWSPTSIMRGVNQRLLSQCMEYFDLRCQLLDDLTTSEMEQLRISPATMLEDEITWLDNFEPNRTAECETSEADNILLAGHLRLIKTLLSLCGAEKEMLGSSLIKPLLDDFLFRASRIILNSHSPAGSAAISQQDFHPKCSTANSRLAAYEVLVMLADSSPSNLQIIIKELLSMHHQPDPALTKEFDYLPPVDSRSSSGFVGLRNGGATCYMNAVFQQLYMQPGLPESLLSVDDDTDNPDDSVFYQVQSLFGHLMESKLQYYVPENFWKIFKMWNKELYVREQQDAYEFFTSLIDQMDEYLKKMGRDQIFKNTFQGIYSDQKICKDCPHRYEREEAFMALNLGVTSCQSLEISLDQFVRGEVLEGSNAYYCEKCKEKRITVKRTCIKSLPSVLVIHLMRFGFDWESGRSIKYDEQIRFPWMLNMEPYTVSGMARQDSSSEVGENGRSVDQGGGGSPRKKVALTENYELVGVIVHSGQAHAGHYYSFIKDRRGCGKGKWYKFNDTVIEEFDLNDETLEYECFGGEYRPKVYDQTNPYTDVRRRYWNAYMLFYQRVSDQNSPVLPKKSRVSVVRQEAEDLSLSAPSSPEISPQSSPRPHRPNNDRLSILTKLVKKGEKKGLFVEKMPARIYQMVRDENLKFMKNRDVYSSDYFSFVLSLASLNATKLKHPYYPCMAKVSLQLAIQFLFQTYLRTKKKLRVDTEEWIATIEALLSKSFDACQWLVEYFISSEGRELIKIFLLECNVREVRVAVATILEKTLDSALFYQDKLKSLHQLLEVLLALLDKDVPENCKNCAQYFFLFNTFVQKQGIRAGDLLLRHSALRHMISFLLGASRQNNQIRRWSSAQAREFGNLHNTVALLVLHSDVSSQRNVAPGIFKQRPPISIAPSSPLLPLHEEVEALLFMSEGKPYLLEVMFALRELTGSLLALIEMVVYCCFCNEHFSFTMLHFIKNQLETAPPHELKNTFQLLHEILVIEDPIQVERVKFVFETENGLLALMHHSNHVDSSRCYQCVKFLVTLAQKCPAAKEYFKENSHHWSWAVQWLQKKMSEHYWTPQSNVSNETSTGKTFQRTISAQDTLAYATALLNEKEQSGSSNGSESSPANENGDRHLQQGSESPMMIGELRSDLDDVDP
Method in brief: as §1

USP25 = target: T3, USP25 (UniProt Q9UHP3)
T3 sequence (whole entry): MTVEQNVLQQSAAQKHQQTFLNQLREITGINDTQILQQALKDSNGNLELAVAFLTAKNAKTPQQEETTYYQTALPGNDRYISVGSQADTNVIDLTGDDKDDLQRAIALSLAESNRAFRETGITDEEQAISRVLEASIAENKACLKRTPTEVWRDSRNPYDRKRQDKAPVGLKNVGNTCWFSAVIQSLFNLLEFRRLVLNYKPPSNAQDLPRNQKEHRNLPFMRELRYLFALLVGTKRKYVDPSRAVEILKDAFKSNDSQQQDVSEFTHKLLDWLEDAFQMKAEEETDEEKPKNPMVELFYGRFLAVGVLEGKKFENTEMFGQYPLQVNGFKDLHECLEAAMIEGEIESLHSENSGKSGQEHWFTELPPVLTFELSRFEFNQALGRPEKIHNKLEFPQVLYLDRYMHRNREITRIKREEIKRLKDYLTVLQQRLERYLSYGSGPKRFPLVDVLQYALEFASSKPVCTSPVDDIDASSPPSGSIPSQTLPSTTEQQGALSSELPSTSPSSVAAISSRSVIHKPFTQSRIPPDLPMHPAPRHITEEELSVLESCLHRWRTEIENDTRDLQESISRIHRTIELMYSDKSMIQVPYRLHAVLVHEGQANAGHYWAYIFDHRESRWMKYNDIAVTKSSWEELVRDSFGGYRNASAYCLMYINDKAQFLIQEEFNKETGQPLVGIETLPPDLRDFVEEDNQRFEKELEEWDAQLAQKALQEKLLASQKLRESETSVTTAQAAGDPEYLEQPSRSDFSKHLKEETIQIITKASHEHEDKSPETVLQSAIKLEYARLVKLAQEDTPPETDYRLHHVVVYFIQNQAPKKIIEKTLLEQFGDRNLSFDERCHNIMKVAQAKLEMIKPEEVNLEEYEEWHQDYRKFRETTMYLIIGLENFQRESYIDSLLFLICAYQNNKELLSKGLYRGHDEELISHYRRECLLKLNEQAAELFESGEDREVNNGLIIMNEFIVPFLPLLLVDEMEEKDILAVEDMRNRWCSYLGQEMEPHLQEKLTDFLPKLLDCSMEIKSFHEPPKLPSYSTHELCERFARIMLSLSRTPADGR
Method in brief: as §1

USP28 = target: T4, USP28 (UniProt Q96RU2)
T4 sequence (whole entry): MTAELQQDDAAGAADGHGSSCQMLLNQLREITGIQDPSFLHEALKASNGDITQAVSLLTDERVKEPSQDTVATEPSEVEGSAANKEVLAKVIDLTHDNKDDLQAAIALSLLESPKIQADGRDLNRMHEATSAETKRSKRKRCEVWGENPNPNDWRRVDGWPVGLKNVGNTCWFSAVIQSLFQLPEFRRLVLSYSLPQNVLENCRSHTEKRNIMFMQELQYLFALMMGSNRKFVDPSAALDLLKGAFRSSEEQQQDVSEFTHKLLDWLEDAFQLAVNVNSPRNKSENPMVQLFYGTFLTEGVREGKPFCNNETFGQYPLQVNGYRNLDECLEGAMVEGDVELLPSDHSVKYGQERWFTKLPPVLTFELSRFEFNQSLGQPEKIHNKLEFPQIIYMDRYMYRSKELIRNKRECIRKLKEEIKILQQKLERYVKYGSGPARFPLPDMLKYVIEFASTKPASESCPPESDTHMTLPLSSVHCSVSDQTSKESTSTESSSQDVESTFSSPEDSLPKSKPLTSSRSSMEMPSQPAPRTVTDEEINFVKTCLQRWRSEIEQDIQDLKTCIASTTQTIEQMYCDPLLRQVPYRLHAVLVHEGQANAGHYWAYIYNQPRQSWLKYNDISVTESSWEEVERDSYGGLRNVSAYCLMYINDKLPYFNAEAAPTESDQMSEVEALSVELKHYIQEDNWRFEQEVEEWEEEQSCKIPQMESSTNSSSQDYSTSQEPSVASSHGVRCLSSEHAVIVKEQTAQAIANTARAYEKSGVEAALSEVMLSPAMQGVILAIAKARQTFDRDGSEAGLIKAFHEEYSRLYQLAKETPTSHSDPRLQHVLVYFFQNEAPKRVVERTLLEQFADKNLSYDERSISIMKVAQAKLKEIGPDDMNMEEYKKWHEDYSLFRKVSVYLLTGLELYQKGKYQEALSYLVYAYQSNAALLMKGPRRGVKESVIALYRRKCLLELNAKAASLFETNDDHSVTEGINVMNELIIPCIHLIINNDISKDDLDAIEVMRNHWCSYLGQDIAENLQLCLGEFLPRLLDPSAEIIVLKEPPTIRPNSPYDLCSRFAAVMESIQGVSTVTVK
Method in brief: as §1

Measured: log2 ratio of Biotin-Ahx-Ub-VS probe labelling

O=C(CCl)NC1CCC2(CC1)OCCO2
inactive: USP19 -0.189 | USP22 -0.165 | USP24 -0.301 | USP25 -0.49 | USP28 -0.665
